An excerpt weighted towards active compounds, which were near 2.4% of everything screened.
WRN inhibitor: inhibitors of human WRN helicase | WRN helicase unwinding, fluorescent forked duplex, kinetic | Potency, µM (top dose mostly 114 µM), actives largely listed as inhibitors | hit rate 0.46% among 360,000 | AID 651768; note: nearly all actives have a fitted effect of over 55% in size
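Primary qHTS, 1536-well format. 20 nM WRN + compound, 15 min RT; start with 100 nM forked fluorophore/quencher duplex, 2 mM ATP (final); kinetic read ex 525/em 598 nm.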
Pol iota inh: DNA polymerase iota (human) inhibition. Pol iota fluorescent replication assay, 10 min. Q9UNA4. Potency, µM (series often up to 115 µM), usual class: inhibitors. hit rate 1% among 390,000
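Pol iota at 10 nM preincubated 15 min with compounds at room temperature; reaction started with fluorescent substrate, 50 nM final. Fluorescence read kinetically at 0 and 10 min; buffer-only wells as negative control.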
Pol eta inh-1: DNA polymerase eta (human) inhibition; recombinant Pol eta, fluorescent DNA replication assay; Potency, µM (highest dose often 114 µM), most hits filed as inhibitors; hit rate 1.2% among 390,000; AID 588591
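Pol eta at 10 nM preincubated with compounds 15 min at room temperature; reaction started with fluorescent substrate (50 nM final) and read kinetically at 0 and 10 min.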
Pol kappa inh-1: DNA polymerase kappa (human) inhibition | Q9UBT6 | purified Pol kappa, fluorescent DNA synthesis assay, 10 min | Potency, µM (highest dose often 107 µM), usual class: inhibitors | hit rate 0.53% among 400,000 | AID 588579
Target sequence (Q9UBT6 whole entry, looked up): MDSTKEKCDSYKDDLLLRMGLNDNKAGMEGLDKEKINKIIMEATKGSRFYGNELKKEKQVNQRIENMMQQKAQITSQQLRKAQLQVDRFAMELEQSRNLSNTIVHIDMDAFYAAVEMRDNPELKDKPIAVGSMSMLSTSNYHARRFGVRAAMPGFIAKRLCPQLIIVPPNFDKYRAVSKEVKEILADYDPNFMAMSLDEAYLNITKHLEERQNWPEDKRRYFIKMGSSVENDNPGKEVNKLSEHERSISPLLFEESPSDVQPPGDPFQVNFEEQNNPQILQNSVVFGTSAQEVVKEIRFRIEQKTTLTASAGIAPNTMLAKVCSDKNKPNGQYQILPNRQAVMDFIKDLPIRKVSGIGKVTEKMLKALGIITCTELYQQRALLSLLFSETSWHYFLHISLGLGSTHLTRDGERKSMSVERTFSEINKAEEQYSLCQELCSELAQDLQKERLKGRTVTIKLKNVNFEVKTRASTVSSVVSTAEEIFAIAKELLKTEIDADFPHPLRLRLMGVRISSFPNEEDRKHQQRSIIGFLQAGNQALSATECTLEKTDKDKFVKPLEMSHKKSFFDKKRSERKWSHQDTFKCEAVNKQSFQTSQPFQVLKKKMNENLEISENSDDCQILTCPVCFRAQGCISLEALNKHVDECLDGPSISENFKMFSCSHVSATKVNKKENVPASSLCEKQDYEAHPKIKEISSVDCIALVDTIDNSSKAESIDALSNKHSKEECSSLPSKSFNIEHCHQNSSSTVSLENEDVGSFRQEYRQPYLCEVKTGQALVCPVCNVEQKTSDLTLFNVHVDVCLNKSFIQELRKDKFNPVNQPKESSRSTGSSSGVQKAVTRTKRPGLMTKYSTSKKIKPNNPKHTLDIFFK
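Here, compound and 10 nM enzyme are combined for 15 min at room temperature; adding 50 nM substrate (final) starts DNA synthesis, tracked by fluorescence at 0 and 10 min against buffer-only wells.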
Pol beta inh: inhibitors of human DNA polymerase beta; P06746; Pol beta primer extension/strand displacement, fluorescence kinetic; Potency, µM (series often up to 114 µM), usual class: inhibitors; hit rate 1.3% among 340,000; AID 485314
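Values derive from four-parameter Hill fits of normalized kinetic data: reads at 0 and 10 min following addition of 50 nM substrate to 10 nM Pol beta preincubated 15 min with compound.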
FEN1 inhibitor: human FEN1 inhibition. P39748. Recombinant FEN1 flap cleavage, fluorescence, 15 min. Potency, µM (doses to about 114 µM), most hits filed as inhibitors. hit rate 0.35% among 390,000. AID 588795; note: nearly all actives have a fitted effect of over 65% in size
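Steps: FEN1 (10 nM) dispensed; compound added by pin tool; 15 min at room temperature; substrate added to 50 nM final; reads at 0 min and 15 min; data normalized and fitted (four-parameter Hill).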
POLI cherry-pick: Inhibitors of human DNA polymerase iota, confirmation; shares compounds with Pol kappa inh-1; Pol iota primer extension, TAMRA/BHQ fluorescence; Potency, µM, actives largely listed as inhibitors; hit rate 77% among 1,500; AID 720496
Pol kappa inh-2: confirmation of human DNA polymerase kappa inhibitors; shares compounds with Pol eta inh-1; hit rate 76% among 920; Potency, µM, usual class: inhibitors; purified Pol-kappa, fluorescent strand-displacement substrate
Pol eta inh-2: confirmation of human DNA polymerase eta inhibitors; hit rate 64% among 2,600; Pol eta primer extension, TAMRA/BHQ fluorescence, 10 min; shares compounds with Pol eta inh-1; Potency, µM, actives largely listed as inhibitors
Each line names hits and unclear results; the compound was inactive in the other large screens (follow-up assays come after a bar, where shown). Calls come from the whole dose curve; as a rule, active = well fitted curve in the direction sought with a large enough effect; inconclusive = small, poorly fitted or top-dose-only effect, or another doubt; inactive = no such curve, though single readings can be large; an effect the other way counts as inactive or inconclusive.

COc1cccc(NC(=O)CN(C)C(=O)c2cc(-c3ccco3)nc3ccccc23)c1	Pol iota inh 35µM, Pol eta inh-1 inconclusive, Pol kappa inh-1 inconclusive (no result: Pol beta inh) | POLI cherry-pick 38 | Pol eta inh-2 30
CC1=CC23C(=O)C(C=C(CO)[C@@H](O)[C@]2(O)[C@H]1O)[C@H]1[C@@H](C[C@H]3C)C1(C)C (stereo partly specified)	none (no result: WRN inhibitor, Pol iota inh, Pol eta inh-1, Pol beta inh, FEN1 inhibitor)
Cc1cc(N(C)C)ccc1[N+](=O)[O-]	none
Cc1cccc(Cn2ccc(-c3ccc(Cl)cc3)c(C#N)c2=O)c1	none
CCOc1nc(Nc2ccc(OC)cc2)nc(OCC)n1	Pol iota inh inconclusive, Pol eta inh-1 20µM, Pol kappa inh-1 inconclusive | POLI cherry-pick 67 | Pol eta inh-2 inconclusive
CC1(C)CCC(c2ccc(Cl)cc2)=C(CN2CCN(c3ccc(C(=O)NS(=O)(=O)c4ccc(N[C@H](CCN5CCOCC5)CSc5ccccc5)c(S(=O)(=O)C(F)(F)F)c4)cc3)CC2)C1	Pol iota inh 40µM, Pol kappa inh-1 45µM, FEN1 inhibitor inconclusive (no result: WRN inhibitor, Pol eta inh-1, Pol beta inh) | POLI cherry-pick 67 | Pol kappa inh-2 inconclusive | Pol eta inh-2 inconclusive
CSc1nsc(/C=C/Nc2ccc(C(=O)O)cc2)c1C#N	Pol eta inh-1 28µM, Pol beta inh 32µM | POLI cherry-pick 75 | Pol eta inh-2 43
C=CCN1C(=O)/C(=C/c2ccsc2)SC1=S	none
COCCn1c(=O)c(-c2cn(C)c3ccccc23)nc2cnc(Oc3cccc(Cl)c3)nc21	none (no result: WRN inhibitor, Pol iota inh, Pol eta inh-1, Pol beta inh, FEN1 inhibitor)
O=C(CSc1nc2ccccc2n1Cc1ccccc1Cl)N/N=C/c1ccccc1C(=O)O	Pol beta inh inconclusive
Cc1[nH][nH]c(=O)c1C(c1ccc(-c2cccc(C(=O)O)c2)o1)c1c(C)[nH][nH]c1=O	WRN inhibitor inconclusive, Pol iota inh 2.24µM, Pol eta inh-1 12.6µM, Pol kappa inh-1 89.1µM, Pol beta inh 20µM | POLI cherry-pick 67 | Pol eta inh-2 30.1
CS(=O)(=O)N1N=C(c2ccco2)CC1c1ccco1 (stereo unspecified)	Pol iota inh inconclusive, Pol eta inh-1 22µM, Pol kappa inh-1 79µM, Pol beta inh inconclusive | POLI cherry-pick 53 | Pol kappa inh-2 19 | Pol eta inh-2 30
Cc1cccc(C)c1NC(=O)CCCn1c(=O)c2cccn2c2ccccc21	none (no result: WRN inhibitor)
O=c1[nH]/c(=C/c2ccc3c(c2)OCO3)c(=O)[nH]/c1=C\c1ccc2c(c1)OCO2	none (no result: WRN inhibitor, Pol eta inh-1, Pol beta inh)
COc1ccc(-c2ccc(OC)c(C3C4C=CCCC4(C)C(=O)N3Cc3ccccc3)c2)cc1OC (stereo unspecified)	none (no result: WRN inhibitor, Pol eta inh-1, Pol beta inh)
O=C1/C(=C/c2cccnc2)CC/C1=C\c1cccnc1	none
Cc1ccn2c(=O)nc(SCC(=O)NCc3ccccc3Cl)nc2c1	WRN inhibitor inconclusive, Pol iota inh 56µM, Pol eta inh-1 18µM (no result: Pol beta inh) | POLI cherry-pick 67 | Pol kappa inh-2 27 | Pol eta inh-2 60
Cn1ccsc1=NC(=O)c1ccc(=O)[nH]c1	none
Cc1[nH]c2ccccc2c1/C=C/c1ccnc2ccccc12	FEN1 inhibitor inconclusive (no result: WRN inhibitor, Pol eta inh-1, Pol beta inh)
Cn1ccsc1=NC(=O)c1ccc([N+](=O)[O-])o1	WRN inhibitor inconclusive, Pol iota inh 25µM, Pol eta inh-1 40µM, Pol kappa inh-1 inconclusive | POLI cherry-pick 34 | Pol eta inh-2 43
Cc1ccccc1NC(=O)CSc1ccsc1[N+](=O)[O-]	WRN inhibitor 50µM, Pol iota inh 11µM, Pol eta inh-1 2.8µM, Pol kappa inh-1 35µM, Pol beta inh 20µM, FEN1 inhibitor inconclusive | POLI cherry-pick 19 | Pol eta inh-2 17
O=c1ccsc2ccccc12	none (no result: Pol beta inh)
COc1cccc(C(=O)OCC(=O)Nc2sc3c(c2C(N)=O)CCC3)c1O	WRN inhibitor inconclusive, Pol iota inh 20µM, Pol eta inh-1 22µM, Pol kappa inh-1 79µM, FEN1 inhibitor inconclusive (no result: Pol beta inh) | POLI cherry-pick 42 | Pol kappa inh-2 27 | Pol eta inh-2 30
O=Cc1ccc2oc3nc4n(c(=O)c3c(=O)c2c1)CCCS4	WRN inhibitor 20µM, Pol iota inh 7.9µM, Pol eta inh-1 2.5µM, Pol kappa inh-1 20µM, Pol beta inh 8.9µM, FEN1 inhibitor 50µM | POLI cherry-pick 4.7 | Pol kappa inh-2 8.4 | Pol eta inh-2 11
Cc1cccc(OCCC(=O)NO)c1	none (no result: WRN inhibitor, Pol eta inh-1, Pol beta inh)
O=C1C=C(Nc2ccc(O)cc2)CC(c2ccco2)C1 (stereo unspecified)	Pol eta inh-1 inconclusive
O=C1NN(c2ccccc2)C(=O)/C1=C/c1ccc(Sc2ccc(Cl)cc2)o1	WRN inhibitor inconclusive, Pol iota inh 7.9µM, Pol kappa inh-1 50µM, Pol beta inh inconclusive (no result: Pol eta inh-1) | POLI cherry-pick inconclusive | Pol eta inh-2 30
Cc1cc(/C=C2\SC(=S)NC2=O)c(C)n1C	WRN inhibitor inconclusive, Pol iota inh inconclusive, Pol eta inh-1 28.2µM, Pol kappa inh-1 79.4µM, Pol beta inh 39.8µM, FEN1 inhibitor inconclusive | POLI cherry-pick 67 | Pol kappa inh-2 16.8 | Pol eta inh-2 37.9
O=C(COC(=O)c1c2c(nc3ccccc13)/C(=C\c1ccco1)CC2)NC1CCCC1	WRN inhibitor 45µM, Pol iota inh 6.3µM, Pol eta inh-1 3.5µM, Pol kappa inh-1 22µM, FEN1 inhibitor inconclusive (no result: Pol beta inh) | POLI cherry-pick 19 | Pol kappa inh-2 12 | Pol eta inh-2 27
COc1ccccc1CCNC(=O)c1cc(-c2ccncc2)nc2ccc(Br)cc12	Pol eta inh-1 45µM | POLI cherry-pick inconclusive
CCc1cc2cc(C(=O)Nc3ccccc3F)sc2s1	none
